Reference: ChEMBL document CHEMBL4513216, “Probing the Open Global Health Chemical Diversity Library for Multistage-Active Starting Points for Next-Generation Antimalarials” (ACS Infect Dis, 2020)
About 8,600 (12%) of roughly 69,000 compounds showed an effect of 50% or more. The sample as a whole holds a higher share of strong results than the screen did.

system: Plasmodium berghei; assay: Screen against P. berghei liver stage (PbLuc), transformed with Luciferase, at 10uM; format: functional, HepG2; settings: tested at 10 uM

Compound	INHIBITION [%]
CC1CCCN(CCNC(=O)c2ccn(-c3cccc(F)c3)n2)C1 (stereo unspecified)	51.1
COc1ccccc1-c1ccc(C2CCCN(C(C)=O)C2)nc1 (stereo unspecified)	19.4
O=C(CCCC(=O)NCc1cccc(Br)c1)NCCN1CCCC1	17.5
CN(C)C(=O)N1CCC2(CC1)COCCN(c1ncccn1)C2	-30
NC(=O)c1cnn2c1NCC(CNCCOc1ccccc1)C2 (stereo unspecified)	-18.43
CNS(=O)(=O)CC(=O)N(Cc1c(F)cccc1F)C1CCCC1	-5.59
CNc1cccc(C2CCCN(C(=O)c3cncs3)C2)n1 (stereo unspecified)	5.56
Cc1noc(C)c1S(=O)(=O)NC(=O)COc1ccc(C(C)C)cc1	4.1
CCN(Cc1cccc(C)c1)Cc1nc2c(cnn2C)c(=O)[nH]1	49.1
O=C(C1CC1)N1C[C@H]2CCCN(S(=O)(=O)c3cccc(F)c3)[C@H]2C1	26.97
O=C1NC(c2cccnc2)=NC12CCN(CCCc1ccccc1)CC2	58.7
O=C(c1ccnnc1)N1C[C@@H](OCc2cccnc2)[C@H]2OCCC[C@H]21	37.1
Cc1nc(C)c(CC(=O)Nc2nnc(C)s2)c(=O)[nH]1	20.1
CCOC(=O)c1cc(C(C)(O)CCC=C(C)C)on1 (stereo unspecified)	37.8
N#Cc1cccc(N2CCCC(CO)(CCOc3ccccc3)C2)n1 (stereo unspecified)	25.7
CCN1C(=O)CC[C@@H]2[C@H]1CCN2S(=O)(=O)Cc1ccc(C)cc1	45.2
COc1cc(N2CCC3(CCCN(C(=O)c4cnccn4)C3)C2)ncn1 (stereo unspecified)	10.6
Cc1nnc(C(C)N(C)Cc2c(C)nn(-c3ccccc3C)c2C)o1 (stereo unspecified)	59.2
COc1ncc(C2(O)CCN(Cc3ccc(F)c(F)c3)CC2)c(OC)n1	57.5
CC(=O)c1cccc(NC(=O)CN2CCCCC2C)c1 (stereo unspecified)	14
CCCC(=O)Nc1cc2c(cc1OC)NC(=O)CC2c1ccc(CC)o1 (stereo unspecified)	49.6
COCCN(Cc1ccc(C)cc1)CC1CCOC1 (stereo unspecified)	67.4

Compound	INHIBITION [%]
O=C(NCC1CCOCC1)[C@H]1C[C@@H]2CCN(c3nncs3)C[C@@H]2O1	24.3
CCc1nc(C2CCCN2CCCc2nc3ccccc3o2)no1 (stereo unspecified)	62.6
Cc1cc(CN(C)C(=O)c2ccc(F)c(C(F)(F)F)c2)no1	23.5
CCN1CCOCC12CCN(C(=O)c1ccsc1)CC2	42.1
CC(c1cccs1)N(C)Cc1cnc(-c2ccccn2)nc1 (stereo unspecified)	66.5
COCCCNC(=O)Nc1cccc(Cl)c1-n1cccn1	-31.5
COc1ccc(CCN2C(=O)O[C@@H]3CN(C4CCOCC4)C[C@@H]32)cc1	-5.12
CCn1cc(-c2nccnc2C2CCCN(C(C)=O)C2)cn1 (stereo unspecified)	-14.2
CCN(CC)c1nc(Nc2cccc(C(=O)O)c2)nc2ccccc12	5.18
CC(C)C[C@H](N)COc1cccc(F)c1Oc1ccccc1	48
Cc1cc(C[C@@H]2COC[C@H]2NCc2ccc(Cl)c(Cl)c2)on1	50.8
CCn1cc2[nH]c(OC)c(CNC(=O)C3CCS(=O)(=O)CC3)cc-2c1=O	-21.8
Cc1cc(C)c(CNC(=O)NCC(O)c2ccccc2)c(=O)[nH]1 (stereo unspecified)	15.5
O=C(Cc1cn2ccsc2n1)N(Cc1ccco1)CC1CCCO1 (stereo unspecified)	7.21
Cc1ccc(OCc2occc2C(=O)O)cc1	64.1
CC(C)OCCCNC(=O)CC1(Cn2cnnn2)CCCCC1	-22.2
OC(CN1CCN(Cc2cccc(F)c2)CC1)C1CC1 (stereo unspecified)	-16.5
CS(=O)(=O)NCCC(=O)N1CCN(S(=O)(=O)c2ccc(Br)cc2)CC1	11.8
O=C1COC2(CCN(Cc3cccs3)CC2)CN1c1cccnc1	10.7
CN(C)C(=O)c1ccccc1NC(=O)N[C@@H]1c2ccccc2C[C@@H]1O	48.9
Cc1ccc(S(=O)(=O)N2CSCC2C(=O)NCC(F)(F)F)cc1C (stereo unspecified)	-27.9
Cc1cnc(C)c(N2CCN(CC3CCCO3)CC2)n1 (stereo unspecified)	4.93

Compound	INHIBITION [%]
O=C(Nc1nc2c(s1)CN(S(=O)(=O)C1CC1)CC2)c1ccc(=O)[nH]c1	31.9
Cc1cnn(CC2CCCCN2C(=O)c2cccnc2N(C)C)c1 (stereo unspecified)	15.5
CC(CCN1CCCC1=O)NCc1cnc(C2CCC2)s1 (stereo unspecified)	54.4
Cc1cccc(CCC(=O)N2CCOCC2c2c(C)n[nH]c2C)c1 (stereo unspecified)	-2.53
Cc1ccc2c(C(=O)N(C)C)cc(-c3cnn(CCO)c3)nc2c1C	31.15
Cc1cnn(C2CCCN(C(=O)Cc3ccc4c(c3)CCO4)C2)c1 (stereo unspecified)	31.8
COc1ccc(CN2C[C@@H](N(C)Cc3ccco3)[C@H]3OCCC[C@H]32)cc1	31.8
CCn1nc(C)c2nnn(CC(=O)Nc3ccc(C)cc3)c(=O)c21	29.2
CC(C)CCN1CCc2nc(N3CCOCC3)nc(NC(C)C)c2C1	70.2
COc1cc(C(=O)N(CCC#N)Cc2ccccn2)ccc1C	29.4
Cc1ccccc1CS(=O)(=O)c1nnc(C(C)NC(=O)OC(C)(C)C)o1 (stereo unspecified)	46.6
Cc1cc(NC(=O)Cn2ccccc2=O)n(C)n1	11.5
CN(C)c1nc2c(c(N3CCC(O)CC3)n1)CN(CC1CCNC1)CC2 (stereo unspecified)	18.5
COCCN1C(=O)CCC12CCN(c1ncc(F)cn1)CC2	14.1
COCc1nn(C(C)C)c2c1CCN(Cc1nccs1)C2	-11.6
O=C(c1ccsc1)N1CCOC2(CCN(Cc3cccnc3)CC2)C1	-9.67
CCOc1ncccc1NC(=O)N1CCN(CC(=O)NC)CC1	-22.91
CCC(C)NC(=O)CCn1ccc(C)n1 (stereo unspecified)	-5.77
O=C(c1ccccc1)N1C[C@@H]2CCCO[C@@H]2[C@H](N2CCOCC2)C1	49.7
CCN(C(=O)c1cccc2c1OCO2)c1ccc(Br)cn1	2.65
CN1CCCC1c1cccc(Cc2ccccc2F)n1 (stereo unspecified)	76.2
CCc1ncncc1C(=O)NCCNS(=O)(=O)c1ccc(C)cc1	-70.7
